{
  "source": "the supplement of paper PMC6555819",
  "data": [
    {"tested_on": "RARb:RXRa (NR concentration 270 nM, RXRa partner concentration 90 nM)", "experiment": "PBM binding z-score (relative to random genomic background probes); higher = stronger binding; sequences stand for … in GC…GCGATTGACAGCGTAGAATGAAGG", "procedure,_shortened": "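Ligand-free nuclear receptor dimers were bound for 1 h to custom Agilent 4×180K protein-binding microarrays. Detection used antibodies against each partner (one per run). Binding z-scores rest on regression-normalized fluorescence, with random background probes as the reference.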", "values": [
      {"sequence": "TCTTGTAGATCAAACAGGTTAAGAAAGCCTGAGT", "PBM binding z-score": 0.288},
      {"sequence": "GCTAGTTGGTCAGTATAAGGTCACACACCGGTCG", "PBM binding z-score": 3.5},
      {"sequence": "ATCTCTAGGTAACAAGTTCAGAGAAAGAGAGGAC", "PBM binding z-score": 1.53},
      {"sequence": "TCTATTAGTTGTAGGGCAACCGACGAGTCCGTTT", "PBM binding z-score": 0.601},
      {"sequence": "AGAATGAAGTTATACGTAGATCAGGGAAGAAAGT", "PBM binding z-score": -0.131},
      {"sequence": "TAGCCTAGGTCATTAGGCCAGTATAGTACGCATC", "PBM binding z-score": 3.24},
      {"sequence": "CCTTACGGGTCTCGAGGTTATAGCACGACGAGCG", "PBM binding z-score": 0.666},
      {"sequence": "ATACCAAGGTGATCGTAAGGTCGTTGATACTAAC", "PBM binding z-score": 1.55},
      {"sequence": "TTACCAAGGTGCAAGGTCGTTGATGCACGCCTTG", "PBM binding z-score": 1.22},
      {"sequence": "TCTTATAGGTAAACAGGTGAAAGTCCGTAAGTTA", "PBM binding z-score": 0.791},
      {"sequence": "ATACCAAGGTGATCGTGAGGTCCTTGATACTAAC", "PBM binding z-score": 0.729},
      {"sequence": "TCATATAGGTAAAGGTGATAGTCGAACGATATGA", "PBM binding z-score": 1.09},
      {"sequence": "AGACAAAGTTCACTAGGTAACGTAAGATTCAGCT", "PBM binding z-score": 4.83},
      {"sequence": "GATGCTAGGTCAGGTTGGTCAGCTAACGGGTACG", "PBM binding z-score": 3.46},
      {"sequence": "CCTTACTGGTCACGAGGTTATAGCACGACGAGCG", "PBM binding z-score": 2.46},
      {"sequence": "TCTTGTAGATCAGCAAGTTAAGAAAGCTGGCCAA", "PBM binding z-score": -0.472},
      {"sequence": "TCATATAGGGAAATGCTAGGTGAAAGTCCGATCT", "PBM binding z-score": 0.226},
      {"sequence": "GCAAATAGGTAATACAAGGTGAAAGTCCGATTGT", "PBM binding z-score": 0.635},
      {"sequence": "GCTTACGGGTCAACGGTTATAGCATGAATAGAAT", "PBM binding z-score": 4.08},
      {"sequence": "GCGACTGGGGCATCAGCAGATTACCATAACTTAA", "PBM binding z-score": 0.39},
      {"sequence": "GCGACTGCGGCAAAGCAGGTTACCATAAGGTTGG", "PBM binding z-score": -0.06},
      {"sequence": "GCGACTGGGGCATTAGCAGGTTACCATAACTTAA", "PBM binding z-score": 0.559},
      {"sequence": "ATCGCTAGGTAAAGATAGTTCAGTGAATGCAAAT", "PBM binding z-score": 0.139},
      {"sequence": "TAGCCTAGGTCAGATCGGGCCAATATACGCTATA", "PBM binding z-score": 2.94},
      {"sequence": "CCTACCGGGCCACGAAAGGTCATTGATTCAGTGA", "PBM binding z-score": 4.07},
      {"sequence": "CCTTACGGGTCACTGACAGGTTATAGAATTTGGA", "PBM binding z-score": 3.93},
      {"sequence": "CCTTACGGGTCACTGACAGATTATAGCATTTGGA", "PBM binding z-score": 3.93},
      {"sequence": "TCCCGGAGGACACGAAAGGTCAGAGCTCGACATC", "PBM binding z-score": 4.25},
      {"sequence": "TCTCAGAGGACACGAAAGGTCAGAGCTCGACATC", "PBM binding z-score": 4.44},
      {"sequence": "CGTCCGAGGTCAGCAGGTCAGTGAAAGCGACGTG", "PBM binding z-score": 5.15},
      {"sequence": "AGAATGAGGATATTAAGATCAGGGAATTGCGGTC", "PBM binding z-score": -0.259},
      {"sequence": "CCTAGCAGCCCAGGGTCACTCAAGCATTTCGCTT", "PBM binding z-score": 2.4},
      {"sequence": "GCTGCTAGGTCAACTGTTGGTCAGCTAAAGCTCG", "PBM binding z-score": 4.42},
      {"sequence": "ACTGGCAGGCCAAGGGTCACTCAAGATTAGTCCG", "PBM binding z-score": 3.4},
      {"sequence": "CCTCGGAGGACAGAAGGTCGGAGCTGTCCGCTTT", "PBM binding z-score": 1.12},
      {"sequence": "TAGCCTAGGTCAGGCGGGCCAGTATAGTGTCGGC", "PBM binding z-score": 3.16},
      {"sequence": "AGAATGAGGTTAAGCTCAGGGAAACAGAATACAT", "PBM binding z-score": 2.06},
      {"sequence": "CTTCAAAGTTCAACTAAGGTAACGTAAAGCACGC", "PBM binding z-score": 5.19},
      {"sequence": "TTACCAAGGTGAAGGTCTTTGATCCCTCTGTAGA", "PBM binding z-score": 1.65},
      {"sequence": "ATCTCTAGGTAAATTTCAGTGAAAGATCGATAGA", "PBM binding z-score": -0.125}
    ]}
  ]
}
